Bioassay records (PubChem)
TDP43 rescue: TDP-43 toxicity inhibition in yeast; TDP-43 expressing yeast growth rescue, BacTiter-Glo, 24 h; Potency, µM (top dose mostly 46.1 µM), for inactives: at the highest dose growth rescue (activation), hits mostly activators; 1.8% of 410,000 active; AID 652104; further: % of control where 0% means no effect; nearly all actives have a fitted effect of over 50% in size
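Luminescence from BacTiter-Glo reports growth of TDP-43-expressing yeast after 24 hr at 30 deg C with compound. Cells were raffinose-pregrown to mid-log, then seeded in galactose medium at OD600=0.02.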
FUS yeast rescue: FUS proteinopathy suppression in yeast | S. cerevisiae FUS-expressing, growth rescue, OD600, 24 h | Potency, µM (titrated, usually from 76.6 µM), usual class: activators | 0.24% of 390,000 active | AID 1347120;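 further: plate controls were DMSO vehicle for no effect and reference control for full effect; nearly all actives have a fitted effect of over 55% in size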
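Read-out: OD at 600 nm after 24hr at 30C, reporting rescue of FUS-induced yeast toxicity. Cells at OD 0.005 in galactose (2%) minimal medium; compounds tested in a dilution series; CP55940 titration from 92uM final as control.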
Abeta yeast res: A-beta toxicity reversal in yeast; yeast expressing A-beta42, growth rescue, OD600, 48 h; response scale: 0% DMSO, 100% iron-clioquinol control; 0.063% of 410,000 active; Potency, µM (highest dose often 46.1 µM), most hits filed as activators; further: nearly all actives have a fitted effect of over 55% in size
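Growth rescue measured by 600 nm absorbance after 48 h yeast culture at 30 C with compound. Values normalized between DMSO and an equimolar ferric chloride plus clioquinol control.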
aSyn rescue: alpha-synuclein toxicity inhibition in yeast | AID 652106 | Yeast expressing alpha-synuclein, growth rescue, BacTiter-Glo, 24 h | Potency, µM (titrated, usually from 46.1 µM), inactives show at the top dose growth rescue (activation), hits mostly activators | 0.14% of 370,000 active; further: % of control where 0% means no effect; nearly all actives have a fitted effect of over 65% in size
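Galactose-induced alpha-syn yeast (OD600=0.02, raffinose-pregrown) + pinned cpd, 24 hr, 30 deg C; growth by BacTiter-Glo luminescence. Growth restoration scores as activation.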
* marks the source's active call; other numbers are inactive results; ! = not active in a repeat; [ ] = remark or other dose. Only some compounds are listed: those with a hit (about 2.1% of all), similar ones and a draw of the others. The call rests on the fitted dose curve; in most records, active means well fitted curve in the direction sought with a large enough effect; inconclusive means small, poorly fitted or top-dose-only effect, or another doubt; inactive means no such curve, though single readings can be large; an effect the other way counts as inactive or inconclusive. Potency means the concentration at half of the fitted maximal effect.

For Cc1ccc2nc(N3CCN(c4ccccc4F)CC3)c3nnnn3c2c1 the results were TDP43 rescue 4%, FUS yeast rescue inactive and Abeta yeast res inactive.
`O=C(OCc1cccc(Cl)c1)c1cc([N+](=O)[O-])ccc1N1CCOCC1` gave TDP43 rescue 20µM*, FUS yeast rescue inactive, Abeta yeast res inactive and aSyn rescue 4%.
CCc1ccc(CN(Cc2cn[nH]c2-c2ccc(OC)cc2)C(=O)Nc2ccc(Br)cc2)cc1 was read as TDP43 rescue 15%, FUS yeast rescue inactive and Abeta yeast res inactive.
For Nc1ccc(-c2nc3ccc(-c4nc5ccc(N)cc5[nH]4)cc3[nH]2)cc1 the results were aSyn rescue -28%.
C=CC[C@H](CC(=O)N(CCO)Cc1ccccc1)C(=O)N[C@H](COC(=O)[C@@H](CC=C)CC(=O)OC(C)(C)C)Cc1ccccc1 was read as TDP43 rescue -15%, FUS yeast rescue 7.9µM*, Abeta yeast res inactive and aSyn rescue -2%.
`CCOC(=O)c1c(N2C(=O)CC(Sc3ccccc3C(=O)O)C2=O)sc(C)c1C` (stereo not drawn) gave TDP43 rescue 14µM*, FUS yeast rescue inactive, Abeta yeast res inconclusive and aSyn rescue 9%.
For Nc1ncnc2c1ncn2C1O[C@H](CO)[C@@H](O)[C@@H]1O (stereo partly drawn) the results were TDP43 rescue 8%, FUS yeast rescue inactive, Abeta yeast res inactive and aSyn rescue -1%.
For CCCOc1ccc(C(=O)Nc2cc(-c3nc4ccccc4[nH]3)ccc2C)cc1 the results were TDP43 rescue 13µM*, FUS yeast rescue inactive and Abeta yeast res inactive.
O=S(=O)(c1cc(Cl)ccc1Cl)N1CCCCC1 was read as TDP43 rescue 16µM*, FUS yeast rescue inactive, Abeta yeast res inactive and aSyn rescue 10%.
`COc1cc2oc3ccccc3c(=O)c2cc1OC` gave TDP43 rescue 16µM*, FUS yeast rescue inactive, Abeta yeast res inactive and aSyn rescue inconclusive.
`CCOc1nc(OCC)nc(N2CCC(C)CC2)n1` gave TDP43 rescue 10%, FUS yeast rescue inactive, Abeta yeast res inactive and aSyn rescue 1%.
`O=C(OCc1csc(-c2ccccc2)n1)c1ccc(O)cc1` gave TDP43 rescue 10µM*, FUS yeast rescue inactive, Abeta yeast res inactive and aSyn rescue -8%.
CCC(C)n1c(=N)c(S(=O)(=O)c2ccc(C)cc2)cc2c(=O)n3cc(C)ccc3nc21 (stereo not drawn) was read as TDP43 rescue 1%, FUS yeast rescue inactive, Abeta yeast res inactive and aSyn rescue inconclusive.
`C[C@@H]1CN([C@H](C)CO)C(=O)c2cc(NC(=O)Cc3cn(C)c4ccccc34)ccc2O[C@H]1CN(C)C(=O)Nc1ccc2c(c1)OCO2` gave TDP43 rescue 0%, FUS yeast rescue 32µM*, Abeta yeast res inactive and aSyn rescue 2%.
Screening CCN(C(=O)Cn1ncc2c1-c1cc(C)ccc1OC2)c1cc(Cl)ccc1OC returned TDP43 rescue 0%, FUS yeast rescue inactive and Abeta yeast res inactive.
COc1ccc(CCN2C(=O)c3oc4ccc(F)cc4c(=O)c3C2c2ccc(C(C)(C)C)cc2)cc1 (stereo not drawn) was read as TDP43 rescue 9%, FUS yeast rescue inactive and Abeta yeast res inactive.
Screening CCOc1ccccc1NC(=O)COC(=O)c1cn(CC)c2nc(C)ccc2c1=O returned TDP43 rescue 35µM*, FUS yeast rescue inactive and Abeta yeast res inactive.
Screening Cc1cc(C)c(S(=O)(=O)c2ccccc2)c(N(C)C)n1 returned TDP43 rescue 13%, FUS yeast rescue inactive, Abeta yeast res inactive and aSyn rescue 0%.
Screening COc1ccccc1NC(=O)C1=C(C)Nc2nc(SCc3ccccc3)nn2C1c1ccccn1 (stereo not drawn) returned TDP43 rescue 14%, FUS yeast rescue inactive and Abeta yeast res inactive.
`N#Cc1cccc(-c2csc(C(O)(c3ccccc3)C(F)(F)F)n2)c1` (stereo not drawn) gave TDP43 rescue -80%, FUS yeast rescue inactive, Abeta yeast res 13µM* and aSyn rescue -50%.
O=C(NCc1ccccc1)c1cc(C2CCCN(C(=O)CCCc3ccccc3)C2)on1 (stereo not drawn) was read as TDP43 rescue 35µM*, FUS yeast rescue inactive, Abeta yeast res inactive and aSyn rescue -3%.
For O=C(CCC(=O)c1cccs1)OCc1ccc([N+](=O)[O-])cc1 the results were TDP43 rescue 11µM*, FUS yeast rescue inactive, Abeta yeast res inactive and aSyn rescue 0%.
For COC(=O)[C@]12CCCCC=C1N(Cc1ccco1)C(=O)[C@H](CC(=O)N1CCC(c3ccccc3)CC1)C2 the results were TDP43 rescue 13µM*, FUS yeast rescue inactive, Abeta yeast res inactive and aSyn rescue 7%.
`Cc1c(C(=O)NCCc2ccc(Cl)cc2)sc2nc3n(c(=O)c12)CCCC3` gave TDP43 rescue 18µM*, FUS yeast rescue inconclusive and Abeta yeast res inactive.
Screening Cc1cccc(C(=O)n2nc(-c3cccnc3)nc2NCc2ccccc2)c1 returned TDP43 rescue 21%, FUS yeast rescue inactive and Abeta yeast res inactive.
COC(=O)c1ccc2nc(-c3ccc(C)cc3)c(Cc3ccccc3OC)n2c1 was read as TDP43 rescue -8%, FUS yeast rescue inactive, Abeta yeast res inactive and aSyn rescue -5%.
For COc1ccc(CNC(=O)OC2CC3CC2[C@H]2CCCCN2C3)cc1 (stereo partly drawn) the results were FUS yeast rescue inactive.
For COc1ccccc1N1CCN(C(=O)c2cc3c(s2)-c2ccccc2OC3)CC1 the results were TDP43 rescue 11µM*!, FUS yeast rescue inconclusive, Abeta yeast res inactive and aSyn rescue 3%.
`COC(=O)N/N=C/c1ccc(-c2ccccc2Cl)o1` gave TDP43 rescue 20µM*, FUS yeast rescue inactive, Abeta yeast res inactive and aSyn rescue 5%.
For CCCCCCCCN1C(=O)[C@H](CC(=O)NCCC(C)C)C[C@@]2(C(=O)OCC)CCCC=C12 the results were TDP43 rescue -12%, FUS yeast rescue inconclusive, Abeta yeast res inactive and aSyn rescue -1%.
Screening Cc1ccc(OCCSc2nc(N)cc(N)n2)cc1 returned TDP43 rescue -20%, FUS yeast rescue inactive, Abeta yeast res inactive and aSyn rescue -17%.
`O=C(CSc1nncc2ccccc12)N1CCOCC1` gave TDP43 rescue -16%, FUS yeast rescue inactive, Abeta yeast res inactive and aSyn rescue 4%.
Screening COc1ccc(OC)c(NS(=O)(=O)c2ccc(-c3cc(C)no3)s2)c1 returned TDP43 rescue 16µM*, FUS yeast rescue inactive and Abeta yeast res inactive.
O=C(CC(c1cccs1)N1Cc2ccccc2C1=O)Nc1ccc(F)cc1 (stereo not drawn) was read as TDP43 rescue -19%, FUS yeast rescue inactive, Abeta yeast res inactive and aSyn rescue -4%.
For O=C(Nc1nc(-c2cccs2)c(-c2cccs2)s1)C1CCCC1 the results were TDP43 rescue 14µM*, Abeta yeast res inactive and aSyn rescue -5%.
Screening Cc1ccc(N2CN(CCc3ccccc3)CNC2=S)cc1 returned TDP43 rescue 19%, FUS yeast rescue inactive, Abeta yeast res 11µM* and aSyn rescue 0%.
